Structures are written as SMILES. ± gives the standard deviation.

Common to all, as to conditions: modulator concentration 10 µM
Assay [1] relates to RAW-Dual (murine macrophage reporter line). In words: NF-kB reporter (SEAP) activity fold change vs agonist alone; higher = enhanced NF-kB activity. In a few lines:
(§1)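 RAW-Dual murine macrophage reporter cells were seeded at 50 000 per well in 384-well plates and pre-incubated 1 hour at 37 °C with compound pin-transferred to 10 μM final. After 1 hour, a PRR agonist was added and cells incubated overnight. Supernatant NF-κB (SEAP, QUANTI-Blue, 620 nm absorbance) and IRF (Lucia luciferase, QUANTI-Luc, luminescence) signals were divided by the mean agonist-only control on the same plate to give fold change. Two replicate plates were averaged, with errors by propagation.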

For assay [2] the test system is unchanged. The assay can be described thus: IRF reporter (Lucia luciferase) activity fold change vs agonist alone; higher = enhanced IRF activity. The method in brief:
as §1

Assay [3] shares this test system. In words: viability score (confluency relative to resting cells, overnight) (fraction); higher = more viable, active = viable (0.7 or more). The method in brief: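 A compound met the cutoff when both of two confluency masks exceeded 70% of resting cells. Those masks were made with IncuCyte software from IncuCyte images of RAW-Dual macrophages treated overnight at 10 μM final. This is the basis of the viability score, which is confluency relative to resting cells.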

The mark [4] stands for this setting: agonist: CpG ODN 1826 0.5 ug/mL.

With `CN(C)C(=O)c1cc2cnc(Nc3ccc(N4CCNCC4)cn3)nc2n1C1CCCC1`, the NF-kB reporter in assay [1] (setting [4]) stood at 0.832 ± 0.036; in assay [1] (agonist: LPS 0.1 ug/mL), 0.887 ± 0.11; in assay [1] (agonist: MPLA […]), 0.941 ± 0.071. Also, the results for the IRF reporter in assay [2] (agonist: 3'3'-cGAMP 10 ug/mL), in assay [2] (agonist: LPS 0.1 ug/mL) and in assay [2] (agonist: MPLA […]) were 0.987 ± 0.046, 1.35 ± 0.29 and 1.53 ± 0.49, respectively. The viability score in assay [3] is 0.711 (active).

Turning to `CS(=O)(=O)c1ccc(C2=C(c3ccccc3)C(=O)OC2)cc1`, the values for the NF-kB reporter in assay [1] (setting [4]), in assay [1] (agonist: LPS 0.1 ug/mL) and in assay [1] (agonist: MPLA […]) were 0.962 ± 0.09, 1.04 ± 0.071 and 0.975 ± 0.042, respectively. Besides, the figures for the IRF reporter in assay [2] (agonist: 3'3'-cGAMP 10 ug/mL), in assay [2] (agonist: LPS 0.1 ug/mL) and in assay [2] (agonist: MPLA […]) were 1.05 ± 0.058, 0.97 ± 0.074 and 0.946 ± 0.084, respectively. Also, in assay [3], the viability score was 0.997 (active).

Turning to `C=Cc1c(C)c2cc3nc(cc4[nH]c(cc5nc(cc1[nH]2)C(C)=C5CCC(=O)O)c(CCC(=O)OC)c4C)[C@@]1(C)C3=CC=C(C(=O)OC)C1C(=O)OC` (stereo partly specified) [Prestw-1105], the NF-kB reporter turned out to be 0.611 ± 0.075 in assay [1] (setting [4]), 0.869 ± 0.069 in assay [1] (agonist: LPS 0.1 ug/mL) and 1.17 ± 0.16 in assay [1] (agonist: MPLA […]). Moreover, the IRF reporter in assay [2] (agonist: 3'3'-cGAMP 10 ug/mL) came out at 0.131 ± 0.018; in assay [2] (agonist: LPS 0.1 ug/mL) it was 0.642 ± 0.13; in assay [2] (agonist: MPLA […]), 0.457 ± 0.16. The viability score in assay [3] was 0.669 (inactive).

Consider `Cc1ccc(N2C(=O)C(Cl)=C(Nc3cccc(C)c3C)C2=O)cc1Cl`, for which the NF-kB reporter was 0.739 ± 0.062 in assay [1] (setting [4]), 0.897 ± 0.064 in assay [1] (agonist: LPS 0.1 ug/mL) and 1.28 ± 0.053 in assay [1] (agonist: MPLA […]). Further, the IRF reporter in assay [2] (agonist: 3'3'-cGAMP 10 ug/mL) is 0.549 ± 0.063; in assay [2] (agonist: LPS 0.1 ug/mL), 0.954 ± 0.039; in assay [2] (agonist: MPLA […]) it was 1.63 ± 0.21. In assay [3], the viability score is 0.995 (active).

In the case of `COc1ccc(C2(C#N)CCC(C(=O)O)CC2)cc1OC1CCCC1` (stereo unspecified), the NF-kB reporter was determined as 1.37 ± 0.11 in assay [1] (setting [4]), 1.16 ± 0.085 in assay [1] (agonist: LPS 0.1 ug/mL) and 1.37 ± 0.16 in assay [1] (agonist: MPLA […]). The IRF reporter in assay [2] (agonist: 3'3'-cGAMP 10 ug/mL) turned out to be 1.05 ± 0.048; in assay [2] (agonist: LPS 0.1 ug/mL), 1.25 ± 0.083; in assay [2] (agonist: MPLA […]), 1.38 ± 0.12. Besides, the viability score in assay [3] was 1.02 (active).

`CC(C)Oc1ccc(C(=O)NC2CCN(c3ncnc4c3CCCC4)CC2)cn1`: the NF-kB reporter is 1.15 ± 0.086 in assay [1] (setting [4]), 1.14 ± 0.086 in assay [1] (agonist: LPS 0.1 ug/mL) and 0.985 ± 0.031 in assay [1] (agonist: MPLA […]). The IRF reporter in assay [2] (agonist: 3'3'-cGAMP 10 ug/mL) was 0.939 ± 0.055; in assay [2] (agonist: LPS 0.1 ug/mL), 1.06 ± 0.083; in assay [2] (agonist: MPLA […]) it was 1.04 ± 0.11. Further, the viability score in assay [3] is 0.997 (active).

Consider `CCn1c2ccccc2c2cc(CNCCc3ccccc3)ccc21`, for which the NF-kB reporter worked out at 0.476 ± 0.041 in assay [1] (setting [4]), 0.534 ± 0.035 in assay [1] (agonist: LPS 0.1 ug/mL) and 0.977 ± 0.068 in assay [1] (agonist: MPLA […]). Besides, the figures for the IRF reporter in assay [2] (agonist: 3'3'-cGAMP 10 ug/mL), in assay [2] (agonist: LPS 0.1 ug/mL) and in assay [2] (agonist: MPLA […]) were 0.438 ± 0.067, 0.605 ± 0.043 and 2.43 ± 0.32, respectively. The viability score in assay [3] was 0.0405 (inactive).

For the compound `COc1ccc(NC(=O)c2nn(-c3ccc(F)cc3)cc2OC)cc1OC`, the NF-kB reporter was determined as 1.07 ± 0.12 in assay [1] (setting [4]), 1.14 ± 0.094 in assay [1] (agonist: LPS 0.1 ug/mL) and 0.889 ± 0.04 in assay [1] (agonist: MPLA […]). Besides, the IRF reporter in assay [2] (agonist: 3'3'-cGAMP 10 ug/mL) is 0.976 ± 0.07; in assay [2] (agonist: LPS 0.1 ug/mL) it was 1.23 ± 0.12; in assay [2] (agonist: MPLA […]), 1.13 ± 0.24. In addition, in assay [3], the viability score was 0.976 (active).

Turning to `Cc1ccc(OCC(O)CN2CCCCC2)c(C)c1.Cl` (stereo unspecified), the results for the NF-kB reporter in assay [1] (setting [4]), in assay [1] (agonist: LPS 0.1 ug/mL) and in assay [1] (agonist: MPLA […]) were 0.868 ± 0.15, 1.05 ± 0.12 and 1.01 ± 0.15, respectively. Also, the IRF reporter in assay [2] (agonist: 3'3'-cGAMP 10 ug/mL) came to 0.857 ± 0.056; in assay [2] (agonist: LPS 0.1 ug/mL), 1.21 ± 0.12; in assay [2] (agonist: MPLA […]) it was 1.28 ± 0.2. The viability score in assay [3] is 0.809 (active).

With `Cc1cc(=O)[nH]c(=S)[nH]1`, the results for the NF-kB reporter in assay [1] (setting [4]), in assay [1] (agonist: LPS 0.1 ug/mL) and in assay [1] (agonist: MPLA […]) were 1.04 ± 0.09, 1.02 ± 0.11 and 1 ± 0.035, respectively. The IRF reporter came out at 0.99 ± 0.073 in assay [2] (agonist: 3'3'-cGAMP 10 ug/mL), 0.969 ± 0.084 in assay [2] (agonist: LPS 0.1 ug/mL) and 1.01 ± 0.08 in assay [2] (agonist: MPLA […]). In assay [3], the viability score is 1 (active).

On to `O=S(=O)(Nc1ccnc2ccccc12)c1ccccc1`, for which the results for the NF-kB reporter in assay [1] (setting [4]), in assay [1] (agonist: LPS 0.1 ug/mL) and in assay [1] (agonist: MPLA […]) were 0.928 ± 0.075, 0.88 ± 0.066 and 0.936 ± 0.088, respectively. Also, the IRF reporter in assay [2] (agonist: 3'3'-cGAMP 10 ug/mL) is 0.858 ± 0.03; in assay [2] (agonist: LPS 0.1 ug/mL) it was 1.12 ± 0.11; in assay [2] (agonist: MPLA […]), 1.15 ± 0.19. In addition, the viability score in assay [3] is 1.03 (active).

Take `Cc1c(C)c2c(c(C)c1O)CCC(C)(CCCC(C)CCCC(C)CCCC(C)C)O2` (stereo unspecified): the NF-kB reporter in assay [1] (setting [4]) was found to be 1.02 ± 0.085; in assay [1] (agonist: LPS 0.1 ug/mL), 0.997 ± 0.052; in assay [1] (agonist: MPLA […]) it was 1.06 ± 0.023. Moreover, the IRF reporter in assay [2] (agonist: 3'3'-cGAMP 10 ug/mL) was determined as 0.92 ± 0.057; in assay [2] (agonist: LPS 0.1 ug/mL) it was 0.965 ± 0.13; in assay [2] (agonist: MPLA […]) it was 0.994 ± 0.1. In addition, in assay [3], the viability score is 0.987 (active).

In the case of `Cc1nccn1CC1CCc2c(c3ccccc3n2C)C1=O.Cl` (stereo unspecified), the figures for the NF-kB reporter in assay [1] (setting [4]), in assay [1] (agonist: LPS 0.1 ug/mL) and in assay [1] (agonist: MPLA […]) were 0.82 ± 0.2, 0.909 ± 0.28 and 0.84 ± 0.047, respectively. In addition, the IRF reporter in assay [2] (agonist: 3'3'-cGAMP 10 ug/mL) worked out at 0.889 ± 0.051; in assay [2] (agonist: LPS 0.1 ug/mL), 1.19 ± 0.23; in assay [2] (agonist: MPLA […]), 1.22 ± 0.33. Also, in assay [3], the viability score was 0.638 (inactive).

These data come from the supplement of paper PMC10646978.
